Reference: PubChem BioAssay (NCI)
Compounds without any hit were thinned out: in the full panel of roughly 79,000, 15% have a hit. Unmarked numbers belong to inactive results. Activity calls are given as the source filed them. Cut-off read from the data, not from the text of the source: active = growth inhibition above about 70%; inactive = the rest.

Legend:
[1] = NCI Yeast Anticancer Drug Screen. Data for the rad50 strain (AID 155);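 note: 0% = growth of vehicle-only cultures of the same strain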; settings: S. cerevisiae rad50 strain growth inhibition, hits give high values
Method in brief: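 Genetically altered yeast (DNA repair pathway); compound treatment; growth inhibition vs vehicle ctrl.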

[2] = NCI Yeast Anticancer Drug Screen. Data for the mec2-1 strain (AID 157); settings: S. cerevisiae mec2-1 strain, hits give high values
Method in brief: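 Test agents were screened against the mec2-1 yeast strain, with defined DNA repair or cell cycle alteration. Growth was scored as inhibition against vehicle-only controls.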

[3] = NCI Yeast Anticancer Drug Screen. Data for the sgs1 mgt1 strain (AID 161);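 note: 0% = growth of cultures given vehicle only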; settings: S. cerevisiae sgs1 mgt1 strain, hits give high values
Method in brief: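 Mutant yeast exposed to compound; growth scored against vehicle-only wells.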

[4] = NCI Yeast Anticancer Drug Screen. Data for the cln2 rad14 strain (AID 165);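 note: 0% = growth equal to vehicle treated cultures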; settings: S. cerevisiae cln2 rad14 strain, hits give high values
Method in brief: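 Growth of compound-exposed yeast (cln2 rad14 genotype) measured and expressed as inhibition relative to vehicle.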

[5] = NCI Yeast Anticancer Drug Screen. Data for the bub3 strain (AID 167); settings: S. cerevisiae bub3 mutant strain, hits give high values
Method in brief: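 Yeast carrying a defined mutation is treated with each compound, and growth is compared with that of vehicle-exposed cells to give inhibition.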

[6] = NCI Yeast Anticancer Drug Screen. Data for the mlh1 rad18 strain (AID 175); settings: S. cerevisiae mlh1 rad18 strain growth inhibition, hits give high values
Method in brief: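 In this whole-cell yeast screen, a strain with altered DNA damage repair is challenged with compound, and its growth is measured against matched vehicle-treated controls.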

[7] = at 5.0 µM (retest, dose inferred, filed as 0.5)
[8] = at 50.0 µM (retest, dose inferred, filed as 5.0)

SMILES | growth inhibition [1, 7] | growth inhibition [1, 8] | growth inhibition ([1]; at 50.0 µM) | growth inhibition [2, 7] | growth inhibition [2, 8] | growth inhibition ([2]; at 50.0 µM) | growth inhibition [3, 7] | growth inhibition [3, 8] | growth inhibition ([3]; at 50.0 µM) | growth inhibition [4, 7] | growth inhibition [4, 8] | growth inhibition ([4]; at 50.0 µM) | growth inhibition [5, 7] | growth inhibition [5, 8] | growth inhibition ([5]; at 50.0 µM) | growth inhibition [6, 7] | growth inhibition [6, 8] | growth inhibition ([6]; at 50.0 µM)
CS/C([S-])=N/N=C(C)C.CS/C([S-])=N/N=C(C)C.[Ni+2] | 34% | 94% (active) | 93.8% (active) | 19% | 96% (active) | 57% | 28% | 97% (active) | 83.7% (active) | 11% | 89% (active) | -13.8% | 72% (active) | 96% (active) | 79.8% (active) | 72% (active) | 97% (active) | 74.8% (active)
[Br][Ni][Br].c1ccc(CN2CCN(Cc3ccccc3)CCN(Cc3ccccc3)CCN(Cc3ccccc3)CC2)cc1 | 0% | 82% (active) | 96.7% (active) | 0% | 62% | 98.3% (active) | -2% | 65% | 97.6% (active) | -2% | 78% (active) | 98.2% (active) | 3% | 92% (active) | 98.5% (active) | 3% | 92% (active) | 98.2% (active)
N#Cc1ccccc1C(Cl)(Cl)Cl | 3% | -6% | -5.55% | 6% | 12% | -21.9% | -8% | 3% | -7.1% | 38% | 18% | 27.1% | 26% | 13% | 16.4% | 9% | 28% | -0.3%
CCN(CC)C1CC(O[C@H]2C[C@](O)(C(=O)CO)Cc3c(O)c4c(c(O)c32)C(=O)c2c(OC)cccc2C4=O)OC(C)C1O (stereo not given in full) | 98% (active) | 98% (active) | 99.2% (active) | 99% (active) | 99% (active) | 99.3% (active) | 99% (active) | 99% (active) | 99.5% (active) | 97% (active) | 98% (active) | 98.8% (active) | 98% (active) | 99% (active) | 99% (active) | 98% (active) | 96% (active) | 99.3% (active)
CC1CCOC(=O)/C=C/C=C/C(=O)OC2CC3OC4C5OC5(C)C(O)CC4(COC(=O)C1O)C2(C)C31CO1 (stereo not given) | 16% | 95% (active) | 90.3% (active) | 27% | 90% (active) | 92% (active) | 21% | 95% (active) | 91.5% (active) | 42% | 97% (active) | 89.5% (active) | 18% | 95% (active) | 89.2% (active) | 17% | 94% (active) | 89.4% (active)
